# Test results published in PubChem BioAssay AID1963322 (National Center for Advancing Translational Sciences (NCATS), 2024).
# Inconclusive results are not listed. A call without a number means that no potency is given here. Activity calls are given as the source filed them. Calls come from the whole dose curve.
# Biological target: cAMP-dependent protein kinase catalytic subunit alpha (Homo sapiens) (UniProt P17612)
# Assay: Protein Kinase A (PKA-HiBiT) SDR gain of signal screen
# Details: PKA-HiBiT structural dynamics response (SDR), luminescence gain of signal; series mostly up to 32.9 µM
# Summary of the method: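 PKA-N-HiBiT enzyme at 10 nM final was preincubated with compounds for 30 min at room temperature, protected from light. Nano-Glo HiBiT reagent was then added for 10 min, and luminescence was read by CCD imager. H-89 served as positive control.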
row,Structure (SMILES),Potency
1,Nc1nc(Nc2ccc(S(N)(=O)=O)cc2)n(C(=S)Nc2c(F)cccc2F)n1,11.1 µM (active)
2,Cc1ncc(NC(=O)c2ccc(CN3CCN(C)CC3)c(C(F)(F)F)c2)cc1Nc1nccc(-c2cccnc2)n1,inactive
3,O=C(Nc1cc(C(F)(F)F)ccc1N1CCCCC1)c1ccncc1,inactive
4,COc1cc2ncnc(-n3nc(-c4ccccn4)nc3N)c2cc1OC,inactive
5,Cc1cc(F)ccc1-c1nc(NC(CO)CO)nc2c1ccc(=O)n2-c1c(F)cccc1F,inactive
6,C=CC(=O)N1CCC(Oc2cc3c(Nc4ccc(Cl)c(Cl)c4F)ncnc3cc2OC)CC1,inactive
7,CC(C)(C)n1nc(-c2cccc3ccccc23)c2c(N)ncnc21,inactive
8,CCN1/C(=C\C(C)=O)Sc2ccc(OC)cc21,inactive
9,CC1(C)OCCn2c1nc1c(N3CCOCC3)nc(-c3cnc(N)nc3)nc12,inactive
10,CNC(=O)c1ccccc1Sc1ccc2c(/C=C/c3ccccn3)n[nH]c2c1,inactive
11,CSc1cccc(Nc2ncc3cc(-c4c(Cl)cccc4Cl)c(=O)n(C)c3n2)c1,inactive
12,CN1CCN(C2CCC(n3cc(-c4ccc(Oc5ccccc5)cc4)c4c(N)ncnc43)CC2)CC1 (stereo unspecified),inactive
13,CN1CCN(CCOc2cc(OC3CCOCC3)c3c(Nc4c(Cl)ccc5c4OCO5)ncnc3c2)CC1,inactive
14,Cn1ncc(NC(=O)c2nc(-c3c(F)cccc3F)sc2N)c1N1CC[C@@H](N)[C@H](F)CC1,0.7 µM (active)
15,c1cc(-c2cc(C3CCNCC3)[nH]n2)ccn1,3.62 µM (active)
16,COc1ccc2c(Oc3ccc(NC(=O)c4c(C)n(CC(C)(C)O)n(-c5ccccc5)c4=O)nc3)ccnc2c1,inactive
17,C[C@@H]1CN(CC(=O)Nc2ccc3c(c2)Cc2cccc(-c4cc(=O)cc(N5CCOCC5)o4)c2S3)C[C@H](C)O1,inactive
18,Cc1cccc(C)c1-n1c(=O)c2cnc(Nc3ccc(N4CCN(C)CC4)cc3)nc2n2c3ccccc3nc12,inactive
19,COc1ccc(S(=O)(=O)N(C(C)=O)c2ccccc2/C=C/c2cc[n+]([O-])cc2)cc1,inactive
20,Cc1cccc(/C=N/Nc2cc(N3CCOCC3)nc(OCCc3ccccn3)n2)c1,inactive
21,CCCCNc1ncc2c(-c3ccc(S(=O)(=O)N4CCOCC4)cc3)nn(C3CCC(O)CC3)c2n1 (stereo unspecified),inactive
